Screening data as filed in PubChem.
C8 TRAIL sens = viability loss with TRAIL in NB7+C8 cells, primary screen, TRAIL sensitizer project, cell-based, ATPlite luminescence. inhibition (viability loss, TRAIL sensitization), % at 10 µM. actives 1% (n = 360,000). AID 624354, 2012;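 active = compounds causing at least 50% loss of cell viability in the single-dose screen, relative to plate controls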
PPC-1+TRAIL kill = compounds killing PPC-1 cancer cells with TRAIL present, primary screen, TRAIL potentiator project, ATPLite luminescence, uHTS; cell killing (% activity), % at 4 µM or 5 µM; actives 0.41% (n = 220,000); PPC-1 cells + TRAIL, ATPLite viability luminescence; AID 1443, 2008;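 active = cell killing above 50% in the first pass at 4 µM, then a duplicate retest at 5 µM averaging 50% or more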;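 note: plate controls were cells with TRAIL plus DMSO for no effect and medium-only wells lacking cells for full effect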
SENP8 block-1 = SENP8 protease inhibitors, primary screen, biochemical, luminescence; inhibition, % at 10 µM; purified SENP8, Z-RLRGG-aminoluciferin cleavage; Sentrin-specific protease 8 (Homo sapiens), Q96LD8; actives 1.2% (n = 330,000); in the data active = inhibition above about 50%
SENP8 block-2 = human SENP8 protease inhibitors, primary screen, biochemical, fluorescence, Nedd8 protein substrate, uHTS. Sentrin-specific protease 8 (Homo sapiens), Q96LD8. actives 0.64% (n = 360,000). AID 602440, 2012. recombinant SENP8. inhibition, % at 20 µM; in the data active = inhibition mostly above about 40%, no sharp cut-off; inactive = mostly below about 27%
SENP6 inh = SENP6 protease inhibitors, primary screen, biochemical, luminescence, uHTS; actives 1.8% (n = 330,000); Sentrin-specific protease 6 (Homo sapiens), Q9GZR1; inhibition, % at 10 µM; Recombinant SENP6 catalytic domain, aminoluciferin luminescence; AID 2599, 2010;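 active = inhibition above about 50% at the single tested dose, limit read from the data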;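 note: plate controls were DMSO wells with enzyme for no effect and DMSO wells lacking enzyme for full effect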
SENP7 inh = SENP7 protease inhibitors, primary screen, biochemical, luminescence, uHTS. Sentrin-specific protease 7 (Homo sapiens), Q9BQF6. recombinant SENP7, Z-RLRGG-aminoluciferin luminescence, 40 min. inhibition, % at 5 µM. actives 1.5% (n = 330,000);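 active = inhibition above about 50% at the single test dose, limit read from the data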;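 note: plate controls were DMSO with enzyme for no effect and no enzyme buffer wells for full effect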
Target sequence (Q9BQF6 706-1050 limits assumed): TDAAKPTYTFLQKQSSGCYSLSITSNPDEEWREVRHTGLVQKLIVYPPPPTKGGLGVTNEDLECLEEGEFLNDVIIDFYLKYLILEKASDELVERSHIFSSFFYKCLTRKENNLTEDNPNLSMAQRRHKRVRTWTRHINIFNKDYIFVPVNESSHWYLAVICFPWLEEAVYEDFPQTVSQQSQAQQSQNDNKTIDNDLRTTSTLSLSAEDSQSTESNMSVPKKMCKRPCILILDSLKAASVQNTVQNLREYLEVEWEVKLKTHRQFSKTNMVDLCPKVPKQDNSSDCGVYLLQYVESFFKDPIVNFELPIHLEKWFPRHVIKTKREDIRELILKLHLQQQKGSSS
SENP8 confirm = SENP8 protease inhibitors, retest, confirmation, biochemical, luminescence, single concentration | Recombinant SENP8, Z-RLRGG-aminoluciferin luminescence, 60 min | inhibition, % at 12.5 µM | actives 40% (n = 6,200) | shares compounds with SENP7 inh | AID 488912, 2010;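 active = mean inhibition across replicates above about 50%, limit read from the data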
SENP6 conf = SENP6 protease inhibitors, confirmation, biochemical, luminescence, single concentration; shares compounds with SENP7 inh; inhibition, % at 12.5 µM; actives 58% (n = 6,200); recombinant SENP6, Z-RLRGG-aminoluciferin luminescence
SENP7 conf = SENP7 protease inhibitors, retest, confirmation, biochemical, luminescence, single concentration; actives 69% (n = 6,200); shares compounds with SENP7 inh; recombinant SENP7, Z-RLRGG-aminoluciferin luminescence, 40 min; inhibition, % at 12.5 µM
Casp3 SENP sel = caspase-3 protease inhibitors, confirmation, selectivity assay for SENP inhibitor project, biochemical, single concentration. shares compounds with SENP7 inh. purified caspase-3, Z-DEVD-aminoluciferin luminescence, 60 min. inhibition, % at 12.5 µM. actives 60% (n = 6,200);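 active = mean inhibition above about 50%, limit read from the data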;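 note: plate controls were enzyme with DMSO for no effect and wells without caspase-3 for full effect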
Target sequence (P42574 28-227 limits assumed): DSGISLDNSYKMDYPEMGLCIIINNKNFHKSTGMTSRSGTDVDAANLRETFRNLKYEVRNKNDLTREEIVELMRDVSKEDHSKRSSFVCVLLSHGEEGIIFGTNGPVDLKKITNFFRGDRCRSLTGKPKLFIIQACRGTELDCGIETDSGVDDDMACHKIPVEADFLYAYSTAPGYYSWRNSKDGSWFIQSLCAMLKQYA
Luc interf = luminescence interference (SENP counter-screen); shares compounds with SENP7 inh; actives 39% (n = 6,200); inhibition, % at 12.5 µM; Pre-incubated SENP8/Z-RLRGG-aminoluciferin, luciferase luminescence interference;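 active = mean inhibition above about 50% when retested at one dose, limit read from the data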;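 note: plate controls were DMSO wells with completed reaction for no effect and substrate without enzyme for full effect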
Numbers without * were called inactive; x = no result shown. Most compounds without a hit are left out; they make up all but 3% or so of the library.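 Rule for the calls, unless noted: active = mean inhibition above about 50% in the one-dose retest (limit read from the data); inactive = the rest.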

SMILES	C8 TRAIL sens	PPC-1+TRAIL kill	SENP8 block-1	SENP8 block-2	SENP6 inh	SENP7 inh	SENP8 confirm	SENP6 conf	SENP7 conf	Casp3 SENP sel	Luc interf
O=C(O)c1cc(N/N=C/c2ccc(N3CCOCC3)cc2)ccc1Cl	-0.1	9.3	50.9*	-283.5	-17.3	30.8	75.2*	73.4*	94.2*	22.9	74.7*
CC(Cc1ccccc1)C(=O)Nc1ccc(Br)cc1 (stereo not drawn)	5.9	x	2.0	4.3	13.1	2.4	x	x	x	x	x
Cc1nc(/N=C\c2ccc(N(C)C)cc2)sc1C	-6.3	x	60.5*	-0.5	2.5	10.5	-23.9	-13.9	-7.6	-9.2	-4.7
O=P(c1ccccc1)(c1ccccc1)c1nc(-c2ccc(Cl)cc2)oc1N1CCOCC1	-16.1	15.5	-0.2	-411.4	-3.5	1.2	x	x	x	x	x
COc1ccc(C(C)(C)C)cc1NC(=O)CNc1cccc2ccccc12	4.4	26.7	48.4	-330.8	77.2*	24.7	11.7	9.6	9.4	3.8	2.1
N/C(=N\OC(=O)c1ccco1)c1cccc(Br)c1	-0.2	-2.9	52.2*	18.8	78.3*	74.4*	70.0*	67.6*	90.0*	75.9*	67.2*
O=C(O)c1ccc(N/N=C/c2ccc(-c3ccccc3Cl)o2)cc1	1.3	21.0	96.8*	-429.4	97.6*	87.6*	99.4*	100.5*	103.1*	66.2*	97.3*
Cc1cc(NC(=O)CSc2ncccc2C(=O)O)no1	-8.1	11.6	-11.4	23.8	-12.9	1.9	x	x	x	x	x
CCOc1ccc(NC(=O)CN(C)C(=O)c2ccccc2CCc2ccccc2)cc1OCC	15.3	x	1.9	25.1	-15.7	1.1	x	x	x	x	x
Cc1nnc(SCc2cccc([N+](=O)[O-])c2)s1	-3.3	27.7	0.2	12.7	7.6	-5.0	x	x	x	x	x
O=C(NCc1ccccc1CN1CCCC1)c1cc2cc(Cl)ccc2o1	11.2	x	2.2	2.0	-10.3	1.2	x	x	x	x	x
Oc1cccc(-c2nc3ccccc3s2)c1	48.5	-15.2	91.6*	-142.3	96.4*	95.4*	-23.1	94.9*	101.5*	87.1*	95.2*
O=C(O/N=C1\CCCc2ccccc21)c1cccc(Cl)c1	-2.6	30.7	46.4	5.0	82.9*	82.0*	65.9*	63.6*	90.0*	64.6*	42.6
CCOc1ccc(N=Cc2c(O)c3ccccc3oc2=O)cc1	-5.4	9.6	82.9*	-20.2	91.4*	93.2*	42.2	42.5	55.8*	38.5	6.8
Cc1cc(Br)ccc1OCC(=O)NNC(=O)c1cnccn1	2.6	1.8	-3.0	7.4	-14.1	-5.7	x	x	x	x	x
Cc1cc(N/C=C/C(=O)c2ccccc2)ccc1Br	43.0	x	62.2*	-230.2	67.0*	79.9*	24.2	15.9	7.1	37.8	1.2
O=c1[nH]c2ccccc2c2ccccc12	-3.1	6.7	-7.9	-29.2	-18.8	6.1	x	x	x	x	x
O=C(Cc1ccc(Cl)cc1)Nc1ccccc1Sc1ccccc1	19.5	0.0	1.7	6.8	-5.6	-6.4	x	x	x	x	x
Cc1ccc(/C=C(\C#N)C(=O)NCC2CCCO2)o1 (stereo not drawn)	-9.6	-4.7	-10.7	-12.8	-8.9	-6.3	x	x	x	x	x
Cc1ccc(-c2ocnc2C(=O)N2CCOCC2)cc1	5.0	x	-4.1	6.9	-12.3	0.6	x	x	x	x	x
O=C(Nc1ccccc1)Nc1cccc(Cl)c1	0.9	17.5	34.9	14.8	59.7*	55.4*	58.3*	58.5*	85.9*	43.6	70.7*
O=C(CC[C@H]1O[C@@H](n2ccc(=O)[nH]c2=O)[C@H](O)[C@@H]1O)N[C@@H](Cc1ccccc1)C(=O)NCC1CCCCC1	-1.7	x	x	12.1	x	x	x	x	x	x	x
Cc1ccccc1NC(=O)c1cc2ccccn2n1	27.7	44.7	61.7*	-0.3	-4.8	66.8*	71.9*	70.2*	88.9*	86.8*	73.5*
CC(C)c1ccc(NC(=O)c2cc(Br)ccc2Br)cc1	4.3	-1.1	-13.6	-47.6	-15.8	-6.0	x	x	x	x	x
CC(C)(C)C(=O)Nc1cccc(C(=O)c2cccc(NC(=O)C(C)(C)C)c2)c1	7.9	12.5	-12.1	24.0	-5.6	11.0	x	x	x	x	x
SMILES	C8 TRAIL sens	PPC-1+TRAIL kill	SENP8 block-1	SENP8 block-2	SENP6 inh	SENP7 inh	SENP8 confirm	SENP6 conf	SENP7 conf	Casp3 SENP sel	Luc interf
COc1ccc(-c2cc(-c3cc(F)ccc3O)[nH]n2)cc1OC	15.3	7.5	69.3*	-7.2	72.0*	82.9*	86.1*	84.4*	95.0*	36.1	82.7*
Cc1cc2nc(-c3ccc(SCC(=O)Nc4ccc(S(=O)(=O)NC5CC5)cc4)nc3)[nH]c2cc1C	83.9*	51.6*	1.4	-418.1	28.8	63.5*	12.6	18.5	77.8*	39.1	19.9
CCCCOc1ccc(C)cc1CN(CCO)CCO	4.0	-9.4	-3.3	-0.5	-12.2	-1.5	x	x	x	x	x
NC(c1csc(Nc2cc(NCCCO)ncn2)n1)c1ccccc1Cl (stereo not drawn)	22.2	x	x	-4.5	x	x	x	x	x	x	x
CCOC(=O)c1cc(=O)n2c(nc3ccccc32)[nH]1	11.3	x	76.3*	-471.4	83.5*	78.9*	82.3*	82.7*	96.5*	94.0*	56.4*
CCOC(=O)CCCc1ccc(/C(C)=N/NC(N)=S)cc1	21.1	-10.1	-5.5	7.5	-9.0	-10.9	x	x	x	x	x
Cc1cc(C)c(C)c(OCC(=O)O/N=C(\N)c2ccccn2)c1	1.9	29.7	0.3	7.6	-8.5	4.1	x	x	x	x	x
Cc1cccc(-c2nsc(SCC(=O)N3CCCC3)n2)c1	16.0	15.6	49.3	33.0	80.1*	67.2*	58.6*	65.2*	87.2*	77.0*	54.9*
O=C(Cn1cncn1)NCc1cc(F)ccc1F	1.6	8.6	-2.7	1.7	11.7	0.4	x	x	x	x	x
